Source: PubChem BioAssay AID2315 (National Center for Advancing Translational Sciences (NCATS), 2010)
In all, about 290,000 compounds went through this assay and about 27,000 (9.3%) were called active. The sample as a whole holds a higher share of actives than the screen did. Values without a mark were called inactive. Cut-off read from the data, not from the text of the source: active = inhibition mostly above about 28% (no sharp cut-off); inactive = mostly below about 43%.

Experiment: A qHTS for Small Molecule Inhibitors of Shiga Toxin; note: 0% is about no effect
Conditions: Vero cells, Shiga toxin protein synthesis inhibition reporter; at 38.7 µM, stronger effect = higher value

Row | SMILES | inhibition
1 | CCOc1ccc(C(=O)Nc2ccc(S(=O)(=O)NCC3CCCO3)cc2)cc1OCC (stereo not drawn) | 12.5%
2 | COc1ccc(C(=O)Nc2nncs2)c(OC)c1 | 62.3% (active)
3 | O=C(N/N=C/c1cccc(Br)c1)c1ccc(N2CCCC2=O)cc1 | 18.7%
4 | O=C1/C(=C/c2ccc3c(c2)OCO3)Oc2cc(OCC(=O)N3CC(O)C[C@H]3C(=O)O)ccc21 (stereo partly drawn) | -3%
5 | O=C(c1ccccc1)c1ccc(OC(=O)N2CCCC2)cc1 | 47.5% (active)
6 | CCN1CCN(c2ccc(NC(=O)c3cnccn3)cc2)CC1 | 48.5% (active)
7 | Brc1ccccc1C1N=C(c2ccccc2)NO1 (stereo not drawn) | 85.7% (active)
8 | O=C(COC(=O)c1cccc(Br)c1)Nc1cccc2c1C(=O)c1ccccc1C2=O | 31.4% (active)
9 | O=C(Nc1cccc2ncccc12)c1ccc(-c2ccc(Cl)cc2Cl)o1 | -17.2%
10 | Cc1ccc(CNC(=O)C(=O)c2cn(CC(=O)N3CCCC3)c3ccccc23)cc1 | 35.1% (active)
11 | Cc1ccc(NS(=O)(=O)c2ccc3c(c2)NC(=O)CO3)cc1 | -11.9%
12 | COc1ccc(CN(C)C(=O)Cc2ccsc2)c(OC)c1OC | -10.3%
13 | CC1CN(CC(=O)NC(C)c2ccccc2)CC(C)O1 (stereo not drawn) | -5.21%
14 | CCOCCCNC(=O)c1cn(CC(C)C)c(=O)c2c1c1ccccc1n2C | -4%
15 | CCN(CC)CCCNC(=O)c1cc(-c2cccc(Cl)c2)on1 | -7.26%
16 | Cc1nc(C)c(C(=O)Nc2ccc(C)c(F)c2)o1 | 0.239%
17 | c1ccc2c(CSCc3nc4ccccc4[nH]3)cccc2c1 | 42.3%
18 | O=C(c1ccccc1)N1CCN(C(=O)N2CCCCC2)CC1 | -25.1%
19 | Cc1ccc(C(=O)NCC(=O)OCc2nnc(-c3ccccc3)o2)cc1 | 9.19%
20 | Cc1c(CN2CCC(n3nccc3NC(=O)CCc3ccccc3)CC2)cnn1C | 4.45%
21 | NS(=O)(=O)c1ccc(Nc2nc(-c3ccccc3)cs2)cc1 | 17.7%
22 | CCCn1nc(NS(=O)(=O)c2ccc(F)cc2)c2cc3ccccc3nc21 | -7.87%
23 | CCOC(=O)C1(Cc2cccc(OC)c2)CCCN(C(=O)CCSC)C1 (stereo not drawn) | 81.2% (active)
24 | CCCNC(=O)c1cnc(-c2ccccc2)nc1-c1ccccc1 | -8.32%
25 | CCCc1nnc(NC(=O)c2cccs2)s1 | 39%

Row | SMILES | inhibition
26 | O=C(c1cnn2ccccc12)N1CCc2ccccc21 | 97.7% (active)
27 | O=C(Nc1ccccc1N1CCCCC1)c1cccc(F)c1 | 16.3%
28 | O=C1NC(c2ccccc2)Oc2ccccc21 (stereo not drawn) | -5.27%
29 | COCn1c(C(O)c2ccccc2)cc2ccccc21 (stereo not drawn) | -6.57%
30 | COC(=O)c1cc(NS(=O)(=O)c2ccc3c(c2)c(=O)n(C)c(=O)n3C)cc(C(=O)OC)c1 | -1.69%
31 | Cc1cccc(NC(=O)c2nnn(-c3cccc(C(F)(F)F)c3)c2N)c1 | 31.4%
32 | Cc1nccn1CC(=O)N/N=C/c1ccc(O)c(O)c1 | -15.2%
33 | COCc1nnc(NC(=O)c2ccc3c(c2)OCO3)s1 | 59.3% (active)
34 | Cc1c(C(=O)NC2CCCCC2)oc2ccccc12 | 60.6%
35 | Cc1[nH]n(-c2ccc(Cl)cc2)c(=O)c1/C=N/n1c(C)nc2ccccc2c1=O | 38.2%
36 | Cn1c(SCC(=O)N2CCCC2)nnc1-c1cccs1 | 19.8%
37 | COc1ccc2c(c1)N(C)/C(=C1/SC(=S)N(NC(C)=O)C1=O)S2 | 7.78%
38 | CCc1ccc(CNC(=O)C2CCN(c3nnc(C)c4c(C)n(-c5ccc(C)cc5)nc34)CC2)cc1 | -5.47%
39 | CCCCNC(=O)C1(O)c2ccccc2NC(=O)N1c1ccc(Cl)cc1 (stereo not drawn) | 20.3%
40 | COCCCNC(=O)c1ccc2c(c1)ncn2-c1ccccc1OC | 41.9%
41 | Cc1ccc(S(=O)(=O)c2nc(-c3cccs3)oc2NCc2cccnc2)cc1 | -2.32%
42 | Cn1nnc2cc(C(=O)NCCC3=CCCCC3)ccc21 | 64.2% (active)
43 | CC(=O)Nc1cccc(NC(=O)c2ccc3c(c2)CCN3S(C)(=O)=O)c1 | 6.84%
44 | CC(=O)Nc1cccc(-c2cnc3ccccc3n2)c1 | 116%
45 | N#Cc1nc(Cc2cccc3ccccc23)oc1NCc1ccc2c(c1)OCO2 | 12.3%
46 | O=C(Nc1ccc(Br)cc1F)C1CC(=O)N(C2CCCCC2)C1 (stereo not drawn) | 0.452%
47 | CC1CCCN(CCCNC(=O)CN2C(=O)COc3ccc(S(=O)(=O)N4CCOCC4)cc32)C1 (stereo not drawn) | -5.12%
48 | CCn1c(SCC(=O)Nc2ccc(Br)cc2)nc2sc3c(c2c1=O)CCN(C)C3 | 18.8%
49 | COc1ccc(S(=O)(=O)N(C)CC(=O)Nc2ccc3c(c2)OCCO3)cc1OC | 24.6%
50 | Cc1ccc(S(=O)(=O)NCC(=O)N2CCN(c3ccccn3)CC2)cc1 | -5.02%

Row | SMILES | inhibition
51 | CC(C)CNC(=S)NC(=O)c1ccc(Cl)cc1 | 90.8% (active)
52 | Cc1ccc(C)c(NC(=O)c2ccc3nccnc3c2)c1 | 19.7%
53 | CSCc1cc(N2CCOCC2)nc(SCc2ccc(Cl)cc2Cl)n1 | 30.9% (active)
54 | COC(=O)c1ccc(C(=O)OC)c(NC(=S)N2CCN(c3ccc(F)cc3)CC2)c1 | -8.17%
55 | COc1ccc(-c2nc(SCC(=O)N3CCCC3)n[nH]2)cc1 | 38.5%
56 | COc1ccc(C=C(C#N)C#N)c(CSc2ccccn2)c1 | -2.53%
57 | CC(NC(=O)CSc1nc2c(cc1C#N)CN(C)CC2)c1ccccc1 (stereo not drawn) | -9.63%
58 | CC(C)c1nc(-c2ccccn2)no1 | 46.2% (active)
59 | COc1cc(Br)c(-c2sc(Nc3ccccc3)n[n+]2-c2ccccc2)cc1OC | -9.06%
60 | Cc1cccc(C(=O)Nc2ccc(Oc3cnccn3)cc2)c1 | 57.2% (active)
61 | COc1ccc(NC(=O)c2sccc2SCC#N)cc1 | 52.8% (active)
62 | Cc1ccc(NC(=S)N/N=C2/CCCc3c(C)cc(C)cc32)cc1 | -4.99%
63 | CNC(=O)[C@]1(C(F)(F)F)C[C@H](CCc2ccccc2)CCCO1 | 32.4%
64 | N#CC(=C1SC=CS1)c1nc(-c2ccccc2)cs1 | 79.5% (active)
65 | Cc1cccc(NC(=S)Nc2ccc(Cl)c(Cl)c2)c1 | 17%
66 | CC1CCN(C2=NC(=O)/C(=C/c3ccc(O)cc3)S2)CC1 | 38.6%
67 | CC1=C(C(=O)Nc2ccccc2)S(=O)(=O)CCO1 | 31.9%
68 | Cc1c(NC(=S)NCc2ccc(F)cc2)cccc1[N+](=O)[O-] | -13.6%
69 | Cc1cc(C)c(S(=O)(=O)c2cc(F)ccc2C)c(=O)[nH]1 | -5.17%
70 | CC(O)C(NS(=O)(=O)c1ccc(Cl)cc1)C(=O)OCc1cc([N+](=O)[O-])cc2c1OCOC2 (stereo not drawn) | -12.1%
71 | S=C(Nc1cccnc1)Nc1ccccn1 | -1.64%
72 | O=C(Nn1cnc2ccccc2c1=O)c1ccc([N+](=O)[O-])cc1Cl | -11.9%
73 | Cc1ccc2c(c1)N(CC(=O)N1CCCC(C)C1)C(=O)CO2 (stereo not drawn) | 2.65%
74 | CCOC(=O)C1(CCOc2ccccc2)CCN(Cc2cc(OC)cc(OC)c2)CC1 | -16.1%
75 | Cn1c(Nc2ccccc2)cc(=O)n(C)c1=O | -6%

Row | SMILES | inhibition
76 | CC1CN(C(=O)CCC(=O)NCCCN2CCC(Cc3ccccc3)CC2)c2cc(Cl)ccc2O1 (stereo not drawn) | -10.8%
77 | Brc1ccc(C2CC(c3ccccc3)=Nc3ccccc3N2)cc1 (stereo not drawn) | 105% (active)
78 | CCOC(=O)c1sc(NC(=O)c2ccncc2)nc1C | 11%
79 | CC1CCN(C(=O)Cn2cc(C(=O)c3ccco3)c3ccccc32)CC1 | 21.4%
80 | COc1ccc(Oc2cn[nH]c2-c2ccc(OC)cc2O)cc1 | -5.45%
81 | COC(=O)CN1C(=O)[C@H]2[C@@H](/C=C/c3ccccc3)N3C(=O)CN(CC4CC4)C(=O)[C@@]3(Cc3ccccc3)[C@H]2C1=O | -11.8%
82 | CCOc1ccc2[nH]c3nc(SCC(=O)NC4CCCC4)nnc3c2c1 | -5.52%
83 | CN1CCN(S(=O)(=O)c2ccc(NC(=S)NC(=O)C3CC3)cc2)CC1 | 11.7%
84 | Cc1cc(/C=C2\SC(=O)N(C)C2=O)c(C)n1-c1cccc(C(=O)O)c1 | 3.52%
85 | N#Cc1c(-c2ccccc2)nc(SCc2ccc([N+](=O)[O-])cc2)[nH]c1=O | -3.91%
86 | Cc1cc(=O)[nH]c(SCC(=O)N2c3ccccc3CC2C)n1 (stereo not drawn) | -7.96%
87 | Brc1ccc(Nc2c3c(nc4ncnn24)CCC3)cc1 | -2.6%
88 | O=C(COCc1cc(-c2ccc3c(c2)OCO3)on1)N1CCN(c2cccc(Cl)c2)CC1 | 4.57%
89 | CCOC(=O)c1c(C)nc(-c2ccccc2)nc1NC(=O)C(C)C | 38.3% (active)
90 | O=C(CCN1CCN(C/C=C/c2ccccc2)CC1)Nc1ccccc1Cl | 2.18%
91 | COc1cccc(/C=N\NC(=O)C2=NNC(=O)C2C)c1O (stereo not drawn) | 66.4% (active)
92 | COc1ccc(C/C(C)=N/NC(=O)c2cc(C)oc2C)cc1 | 39.4% (active)
93 | CC(=O)Nc1cccc([N+](=O)[O-])c1 | 17.7%
94 | Cc1onc(-c2ccccc2)c1C(=O)N1CCN(S(=O)(=O)c2ccccc2C(F)(F)F)CC1 | 61.7%
95 | Cc1cc(NC(=O)c2ccco2)c(=O)n(Cc2c(F)cccc2Cl)c1 | 1.74%
96 | COc1ccc(C(=O)N/N=C(\C)CC(=O)Nc2ccc(Cl)cn2)cc1 | 97.1% (active)
97 | O=C1C[C@@H](c2ccc3ccccc3c2)N1S(=O)(=O)c1ccccc1[N+](=O)[O-] | -7.61%
98 | Cc1ccccc1NC(=O)CN1C(=O)N/C(=C\c2cccn2-c2cccc(C(=O)O)c2)C1=O | -13.8%
